Laboratory results from PubChem BioAssay (EPA / NIEHS).
Values joined by “and” are separate entries in the source; they are usually repeats but may differ in a detail not shown here. Identical values can stand only once. Results filed as inconclusive are left out. The source holds several records for some structures; these can differ, active in one and inactive in another. Active and inactive are the calls of the source. The calls were made as follows, unless noted: active = hit-call score of the fitted dose curve at least 0.9, where 1 is the maximum; inactive = score below 0.9.

Tests used:
[1] = read-out: Interleukin-8 (IL8), CXCL8 (gene 3576); experiment: BSK_3C_IL8: BioMAP Diversity Plus: 3C Assay for Interleukin-8 (IL8) Biomarker Activity (AID 2283020); details: primary human endothelial cells (HUVEC); actives raise or lower the signal
How it was run: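 ELISA read-out of IL-8 from human umbilical vein endothelium, measured 24 h after chemical dosing. Activity is expressed relative to DMSO negative control, with both increases and decreases fitted.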

[2] = read-out: Monokine induced gamma interferon (MIG), CXCL9 (gene 4283); experiment: BSK_3C_MIG: BioMAP Diversity Plus: 3C Assay for Monokine induced gamma interferon (MIG) Biomarker Activity (AID 2283021); details: primary human endothelial cells (HUVEC); actives raise or lower the signal
How it was run: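 Read-out is ELISA detection of MIG on human umbilical vein endothelial cells, taken 24 h after dosing. Gain or loss of signal was scored relative to DMSO controls using bidirectional curve fitting.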

[3] = target: human Vitamin D Receptor (VDR), VDR (gene 7421) (UniProt P11473); experiment: ATG_VDR_TRANS: Attagene TRANS-FACTORIAL HepG2 Assay for human Vitamin D Receptor (VDR) (AID 2283022; active = hit-call score of the fitted dose curve at least 0.9, where 1 is the maximum)
How it was run: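 RT-PCR/capillary electrophoresis read-out of reporter mRNA induction in transiently transfected HepG2; 24 h dosing; chimeric NR-Gal4 (TRANS format); gain-of-signal fit against DMSO baseline.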

[4] = BSK_3C_SRB: Viability Assessment in the BioMAP Diversity Plus: 3C Assay (AID 2283023); details: primary human endothelial cells (HUVEC);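 also: fitted both ways against DMSO so a hit may be signal rise or drop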
How it was run: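 HUVEC, 24 h post-dose; 10% TCA fix, 0.1% SRB stain, A560 nm. Bidirectional curve fit vs DMSO negative control.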

[5] = read-out: Matrix Metallopeptidase 1 (MMP1), MMP1 (gene 4312); experiment: BSK_BE3C_MMP1: BioMAP Diversity Plus: BE3C Assay for Matrix Metallopeptidase 1 (MMP1) Biomarker Activity (AID 2283024); details: primary human bronchial epithelial cells; actives raise or lower the signal
How it was run: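 Human bronchial epithelial cells (BE3C system) exposed to compound for 24 h; MMP1 then quantified by ELISA. Activity was fitted in both directions relative to DMSO.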

[6] = read-out: Pselectin, SELP (gene 6403); experiment: BSK_4H_Pselectin: BioMAP Diversity Plus: 4H Assay for Pselectin Biomarker Activity (AID 2283026); details: primary human endothelial cells (HUVEC); actives raise or lower the signal
How it was run: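 ELISA read-out of P-selectin on human umbilical vein endothelium after 24 h of dosing. Values derive from bidirectional fitting relative to DMSO. Parallel SRB protein staining flagged overt cytotoxicity.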

[7] = BSK_4H_SRB: Viability Assessment in the BioMAP Diversity Plus: 4H Assay (AID 2283027); details: primary human endothelial cells (HUVEC);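 also: cells exposed to compound for 24 h before staining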
How it was run: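 Human umbilical vein endothelial cells were dosed with chemical and, after 24 h, fixed with 10% TCA, stained with 0.1% sulforhodamine B, and read at 560 nm to give total protein as a cytotoxicity measure. Bidirectional fitting relative to DMSO control.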

[8] = BSK_BE3C_SRB: Viability Assessment in the BioMAP Diversity Plus: BE3C Assay (AID 2283028); details: primary human bronchial epithelial cells
How it was run: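 Primary human bronchial epithelium; chemical dosing, 24 h; 10% TCA fix, 0.1% SRB stain, A560; bidirectional fit vs DMSO baseline.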

[9] = read-out: Thrombomodulin, THBD (gene 7056); experiment: BSK_3C_Thrombomodulin: BioMAP Diversity Plus: 3C Assay for Thrombomodulin Biomarker Activity (AID 2283029); details: primary human endothelial cells (HUVEC); actives raise or lower the signal
How it was run: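 Read-out is ELISA of thrombomodulin on human umbilical vein endothelium 24 h after chemical dosing. Gain or loss of signal is scored relative to DMSO. Overt cytotoxicity is checked in parallel cultures by sulforhodamine B staining.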

[10] = read-out: Urokinase-type plasminogen activator receptor (uPAR), PLAUR (gene 5329); experiment: BSK_4H_uPAR: BioMAP Diversity Plus: 4H Assay for Urokinase-type plasminogen activator receptor (uPAR) Biomarker Activity (AID 2283030); details: primary human endothelial cells (HUVEC); actives raise or lower the signal
How it was run: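 HUVEC, 24 h post-dose; uPAR by ELISA; bidirectional fit vs DMSO baseline.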

[11] = read-out: Vascular endothelial growth factor receptor 2 (Homo sapiens) (UniProt P35968); experiment: BSK_4H_VEGFRII: BioMAP Diversity Plus: 4H Assay for Vascular endothelial growth factor receptor 2 (VEGFR2) Biomarker Activity (AID 2283031); details: primary human endothelial cells (HUVEC); actives raise or lower the signal
How it was run: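 HUVEC (human primary), 4H system; 24 h post-dose; VEGFRII by ELISA; bidirectional curve fit vs DMSO baseline; gain or loss of signal scored.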

[12] = read-out: Human Leukocyte Antigen - DR isotype (HLADR), HLA-DRA (gene 3122); experiment: BSK_BE3C_HLADR: BioMAP Diversity Plus: BE3C Assay for Human Leukocyte Antigen - DR isotype (HLADR) Biomarker Activity (AID 2283032); details: primary human bronchial epithelial cells; actives raise or lower the signal
How it was run: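 ELISA read-out of HLA-DR on human lung bronchial epithelial primary cells, measured 24 h post-dosing. Both increases and decreases were scored relative to DMSO vehicle.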

[13] = read-out: Vascular cell adhesion molecule 1 (VCAM1), VCAM1 (gene 7412); experiment: BSK_4H_VCAM1: BioMAP Diversity Plus: 4H Assay for Vascular cell adhesion molecule 1 (VCAM1) Biomarker Activity (AID 2283033); details: primary human endothelial cells (HUVEC); actives raise or lower the signal;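 also: cell-surface VCAM-1 protein measured by ELISA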
How it was run: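 ELISA read-out of VCAM-1 on human umbilical vein endothelium 24 hours after chemical dosing; gain or loss of signal was fitted relative to DMSO, with sulforhodamine B staining of parallel cultures flagging overt cytotoxicity.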

[14] = read-out: Interferon-gamma inducible Protein 10 (IP10), CXCL10 (gene 3627); experiment: BSK_BE3C_IP10: BioMAP Diversity Plus: BE3C Assay for Interferon-gamma inducible Protein 10 (IP10) Biomarker Activity (AID 2283034); details: primary human bronchial epithelial cells; actives raise or lower the signal
How it was run: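 Chemical is dosed onto human lung bronchial epithelial primary cells, cultures are incubated 24 h, and IP-10 is then quantified by ELISA. Gain or loss of signal is fitted in both directions relative to DMSO.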

[15] = read-out: Monokine induced gamma interferon (MIG), CXCL9 (gene 4283); experiment: BSK_BE3C_MIG: BioMAP Diversity Plus: BE3C Assay for Monokine induced gamma interferon (MIG) Biomarker Activity (AID 2283035); details: primary human bronchial epithelial cells; actives raise or lower the signal;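 also: MIG protein measured by ELISA in BE3C cultures after 24 h of dosing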
How it was run: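 ELISA read-out of MIG in human lung bronchial epithelial primary cultures, 24 h post-dosing. Bidirectional curve fit vs DMSO baseline.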

[16] = read-out: urokinase plasminogen activator (uPA), PLAU (gene 5328); experiment: BSK_BE3C_uPA: BioMAP Diversity Plus: BE3C Assay for urokinase plasminogen activator (uPA) Biomarker Activity (AID 2283038); details: primary human bronchial epithelial cells; actives raise or lower the signal;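 also: uPA protein level quantified by ELISA in cell cultures; uPA read one day after compound addition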
How it was run: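 ELISA read-out of uPA in human lung primary bronchial epithelial cultures, 24 h post-dosing. Gain or loss of signal fitted bidirectionally relative to DMSO baseline; cytotoxicity checked in parallel cultures via SRB total protein stain.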

[17] = read-out: Interleukin-6 (IL6), IL6 (gene 3569); experiment: BSK_CASM3C_IL6: BioMAP Diversity Plus: CASM3C Assay for Interleukin-6 (IL6) Biomarker Activity for (AID 2283040); details: primary human coronary artery smooth muscle cells; actives raise or lower the signal
[18] = read-out: Transforming growth factor beta 1 (TGFb1), TGFB1 (gene 7040); experiment: BSK_BE3C_TGFb1: BioMAP Diversity Plus: BE3C Assay for Transforming growth factor beta 1 (TGFb1) Biomarker Activity (AID 2283036;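 also: TGF-b1 protein level measured by ELISA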); details: primary human bronchial epithelial cells; actives raise or lower the signal
How it was run: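 Primary human lung bronchial epithelial cells; compound exposure 24 h; TGF-b1 by ELISA; bidirectional fit, DMSO baseline. Parallel SRB total-protein staining for cytotoxicity.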

[19] = read-out: Urokinase-type plasminogen activator receptor (uPAR), PLAUR (gene 5329); experiment: BSK_BE3C_uPAR: BioMAP Diversity Plus: BE3C Assay for Urokinase-type plasminogen activator receptor (uPAR) Biomarker Activity (AID 2283039); details: primary human bronchial epithelial cells; actives raise or lower the signal;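 also: uPAR protein level measured by ELISA on the cells; cells exposed to compound for one day before measurement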
How it was run: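 Human bronchial epithelial primary cells; chemical exposure 24 h; uPAR by ELISA; bidirectional fit vs DMSO control.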

Measured: AC50

Chain of human Vitamin D Receptor (VDR), VDR (gene 7421) (P11473 whole entry, looked up, the tested form may be a part): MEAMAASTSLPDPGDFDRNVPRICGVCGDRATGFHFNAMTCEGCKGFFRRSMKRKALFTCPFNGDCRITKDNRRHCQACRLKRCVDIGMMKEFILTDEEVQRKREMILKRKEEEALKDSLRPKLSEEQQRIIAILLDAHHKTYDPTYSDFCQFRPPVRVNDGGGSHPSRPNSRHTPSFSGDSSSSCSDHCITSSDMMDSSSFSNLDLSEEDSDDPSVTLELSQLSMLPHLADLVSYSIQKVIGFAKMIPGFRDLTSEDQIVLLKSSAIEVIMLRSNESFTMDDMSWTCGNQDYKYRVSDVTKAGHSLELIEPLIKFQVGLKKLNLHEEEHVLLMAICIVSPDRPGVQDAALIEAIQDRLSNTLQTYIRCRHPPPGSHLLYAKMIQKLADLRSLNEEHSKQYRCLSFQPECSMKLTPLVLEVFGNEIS

OC(O)C(F)(F)C(F)(F)F
not listed: [18] | [19]
inactive: all other assays above

OCCCCC(F)(F)C(F)(F)C(F)(F)C(F)(F)F
not listed: [18] | [19]
inactive: all other assays above

O=C(c1ccccc1)c1ccc(O)cc1O
not listed: [3]
inactive: all other assays above

CN(C(=O)C(F)(F)C(F)(F)C(F)(F)F)[Si](C)(C)C
not listed: [18] | [19]
inactive: all other assays above

O=C(F)C1(F)C(F)(F)C(F)(F)C(F)(F)C(F)(F)C1(F)F
not listed: [18]
inactive: all other assays above

O=S(=O)(O)CCC(F)(F)C(F)(F)C(F)(F)C(F)(F)C(F)(F)C(F)(F)C(F)(F)C(F)(F)F
inactive: [1] | [2] | [4] | [6] | [7] | [8] | [9] | [10] | [11] | [13] | [15] | [16] | [17]
active: [4] 25.6 µM | [5] 11.1 µM and 15.4 µM | [12] 20.4 µM and 25.3 µM | [14] 16.8 µM and 24.1 µM
